LYPLA2 inh: blocks human lysophospholipase 2, a PME1 counter-screen; O95372; recombinant LYPLA2, FP-Rh probe fluorescence polarization; inhibition, % at 5.9 µM; hit rate 0.38% among 320,000; AID 2177;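 active = inhibition above the screen-wide mean plus 3 SD, limit set per campaign, cut at about 26% in these data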;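 note: 0% = LYPLA2 with DMSO and 100% = wells lacking LYPLA2 enzyme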
Target sequence (O95372 whole entry, looked up): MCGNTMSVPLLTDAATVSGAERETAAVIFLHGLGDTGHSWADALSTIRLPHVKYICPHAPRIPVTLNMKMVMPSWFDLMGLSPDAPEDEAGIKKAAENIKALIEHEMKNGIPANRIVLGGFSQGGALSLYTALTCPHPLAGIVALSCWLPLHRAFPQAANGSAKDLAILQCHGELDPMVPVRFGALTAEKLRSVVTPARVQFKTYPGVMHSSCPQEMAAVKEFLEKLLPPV
PAD4 FP inh: inhibitors of human PAD4; Q9UM07; recombinant PAD4, RCA probe fluorescence polarization; inhibition, % at 6.36 µM; hit rate 0.41% among 330,000; AID 485272;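 active = percent inhibition above a cutoff equal to the mean of all tested compounds plus 3 SD, cut at about 15% in these data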;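 note: 0% = PAD4 with RCA probe and DMSO and 100% = probe without PAD4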
LYPLA1 inh: counter-screen for PME1 inhibitors: inhibitors of human LYPLA1; O75608; recombinant LYPLA1, FP-Rh probe fluorescence polarization; inhibition, % at 5.9 µM; hit rate 0.16% among 320,000; AID 2174;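 active = inhibition above the mean of all tested compounds plus 3 SD, set per campaign, cut at about 14% in these data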;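 note: inhibitors block serine hydrolase probe labeling of LYPLA1 so polarization falls; 0% = enzyme with DMSO and 100% = wells lacking LYPLA1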
Fam108B inh: counter-screen for RBBP9 inhibitors: inhibitors of mouse Fam108B. recombinant Fam108B, FP-Rh probe fluorescence polarization. inhibition, % at 9.51 µM. hit rate 0.33% among 300,000;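 active = inhibition above the screen mean inhibition plus 3 SD, computed separately per campaign, cut at about 18% in these data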;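 note: inhibitors lower polarization as less probe binds the enzyme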
GSTO1 inh: counter-screen for RBBP9 inhibitors: inhibitors of human GSTO1; recombinant GSTO1, activity-based probe fluorescence polarization; hit rate 1.1% among 300,000; inhibition, % at 5.96 µM;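 active = inhibition above the campaign mean inhibition plus 3 SD, cut at about 35% in these data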;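 note: 0% = GSTO1-1 with DMSO and 100% = wells lacking GSTO1-1 enzyme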
PME-1 primary: PME-1 (human) inhibition | inhibition, % at 5.9 µM | AID 2130 | Q9Y570 | hit rate 0.53% among 320,000 | recombinant PME-1, FP-Rh probe fluorescence polarization;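 active = inhibition above the campaign mean of all compounds plus 3 SD, cut at about 26% in these data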;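 note: competitive labeling of PME-1 active site by serine hydrolase directed probe; 0% = PME-1 with DMSO and 100% = wells lacking PME-1 enzyme; inhibitors block probe labeling so polarization falls and inhibition rises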
Target sequence (Q9Y570 whole entry, looked up): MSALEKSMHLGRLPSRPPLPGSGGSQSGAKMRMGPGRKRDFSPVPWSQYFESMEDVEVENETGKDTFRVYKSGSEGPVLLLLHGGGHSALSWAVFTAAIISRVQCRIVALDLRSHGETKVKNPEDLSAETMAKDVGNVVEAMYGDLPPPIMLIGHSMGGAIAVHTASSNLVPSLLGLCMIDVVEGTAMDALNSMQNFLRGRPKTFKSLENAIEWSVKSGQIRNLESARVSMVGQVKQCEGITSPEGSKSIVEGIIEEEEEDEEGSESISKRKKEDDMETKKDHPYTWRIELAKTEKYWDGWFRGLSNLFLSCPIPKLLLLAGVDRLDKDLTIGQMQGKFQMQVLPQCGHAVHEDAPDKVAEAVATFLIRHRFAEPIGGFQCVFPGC
Fam108b inh conf: Fam108b (mouse) hydrolase inhibition, confirmation assay. recombinant Fam108b, FP-Rh probe fluorescence polarization. hit rate 44% among 930. inhibition, % at 9.51 µM. shares compounds with Fam108B inh. AID 1978;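 active = inhibition above a limit from the primary screen, the mean over all compounds plus 3 SD, cut at about 19% in these data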;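 note: 0% = median of active Fam108b wells and 100% = catalytically dead S170A mutant; inhibitors free the probe so polarization falls as inhibition rises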
* = called active by the depositor; . = no result given. Only some compounds are listed: those with a hit (about 1.8% of all), similar ones and a draw of the others.

SMILES	LYPLA2 inh	PAD4 FP inh	LYPLA1 inh	Fam108B inh	GSTO1 inh	PME-1 primary	Fam108b inh conf
O=C(c1ccc(S(=O)(=O)Cc2ccccc2F)c([N+](=O)[O-])c1)N1CCCCCC1	-2	4	-4	2	4	6	.
CN(CCO)C1=CC(=O)CC(C)(C)C1	3	-1	-1	1	5	1	.
Cc1ccc(-c2nn(CC(=O)N(C)C)c(=O)c3ccccc23)cc1S(=O)(=O)N(C)C	9	7	6	2	6	-3	.
O=C1Nc2ccc(Br)cc2C12NNc1ccccc1O2 (stereo unspecified)	-10	-6	-4	21*	11	38*	12
COc1cccc2cc(C(C)N(CCCN3CCOCC3)C(=S)Nc3cc(C)ccc3C)oc12 (stereo unspecified)	0	2	1	-16	8	1	.
Cc1cc(C)cc(Nc2nc(-c3ccc(S(=O)(=O)N4CCCC4)cc3)cs2)c1	-6	-3	-14	24*	-8	16	0
COc1cc(NC(=O)c2cc3ccccc3cc2O)c(OC)cc1Cl	1	-4	-13	30*	-5	42*	14
Nc1c(S(=O)(=O)c2cccc(Cl)c2)c2nc3ccccc3nc2n1/N=C/c1ccc(O)c(O)c1	-6	-15	-24	77*	-81	51*	140*
Cc1ccc(Cl)cc1N1CCN(C(=O)c2ccccc2SCC(=O)N2CCCC2)CC1	3	1	-1	.	.	5	.
C/C(=N/NC(=O)c1cc(C)[nH]n1)c1ccncc1	5	-1	0	-2	0	-1	.
COc1cccc(OC)c1OCCN(C)C	-2	-4	-1	3	1	3	.
O=C(O)c1ccccc1Nc1ccc([N+](=O)[O-])cc1C(=O)O	-7	11	-3	3	4	0	.
COc1ccc(OC)c(/C=C2\S/C(=N/NC(=O)c3ccc4ccccc4c3)NC2=O)c1	1	1	-2	32*	24	23	15
COCC1CCCCN1C(=O)C1CCN(c2nc(-c3ccccc3)nc3c2CCC3)CC1 (stereo unspecified)	4	-1	3	1	0	2	.
Cn1c(C(C#N)C2=C(Cl)C(=O)N(c3ccccc3)C2=O)nc2ccccc21 (stereo unspecified)	14	7	3	25*	3	14	17
COC(=O)N/N=C/c1cc(N=Nc2ccccc2Cl)ccc1O	-14	-1	-18	22*	-3	-2	-3
CC(C)C(C(=O)O)N1C(=O)/C(=C/C=C/c2ccco2)SC1=S (stereo unspecified)	-2	-5	-8	38*	25	-30	0
CCCn1c(N)c(C(=O)CSc2nc(C)cs2)c(=O)n(C)c1=O	2	1	-1	1	3	1	.
CC(C)C(=O)N(c1ccc2oc(=O)sc2c1)S(=O)(=O)c1cccs1	3	15	2	4	17	2	.
Cc1ccc(S(=O)(=O)/C(=C/Cl)NC(=O)c2ccccc2)cc1	1	6	0	3	26	2	.
CC(=O)c1cccc(NC(=O)C2CCN(C(=O)c3ccc([N+](=O)[O-])cc3)CC2)c1	18	3	0	5	3	-3	.
CC(=O)C1C(=O)c2c(cccc2[N+](=O)[O-])C1=Nc1ccc(S(N)(=O)=O)cc1 (stereo unspecified)	10	-2	2	20*	20	26*	22*
Cn1c(=O)oc2cc(S(=O)(=O)NC3CCCCC3)ccc21	3	7	1	6	13	-1	.
COc1ccccc1Nc1ccc(NC(=O)c2cccc([N+](=O)[O-])c2C)cc1	5	-3	-7	20*	-4	15	-6
O=C(CCC(=O)c1ccc(Cl)cc1)OCc1nc2ccsc2c(=O)[nH]1	6	-2	5	2	21	2	.
SMILES	LYPLA2 inh	PAD4 FP inh	LYPLA1 inh	Fam108B inh	GSTO1 inh	PME-1 primary	Fam108b inh conf
O=C1c2ccccc2C2=Nc3ccccc3SC(c3cccc(F)c3)C12 (stereo unspecified)	-6	-5	-9	22*	-12	19	-20
O=C(N/N=C/c1ccc(-c2ccc(S(=O)(=O)Nc3ncccn3)cc2)o1)c1cc2ccccc2cc1O	-21	-4	-9	24*	-3	-3	20*
COc1cc(/C=N/NC(=O)CSc2cc(C)c(Br)cc2C)ccc1O	0	4	-5	8	6	21	.
COc1ccc2[nH]c(C(=O)N/N=C/c3ccccc3OC)cc2c1	-6	-1	-5	2	-9	0	.
COc1ccc(CCn2c(N)c(C(=O)NCc3ccco3)c3nc4ccccc4nc32)cc1	-9	-7	-6	3	4	17	.
CCOc1ccc2[nH]c(C(=O)N/N=C/c3ccccc3OC)cc2c1	-11	-1	-3	21*	-23	-1	-14
CC(=O)NC12CC3CC(C1)CC(C(=O)Oc1ccc(N(C)S(=O)(=O)c4cc(C)ccc4C)cc1)(C3)C2	-9	-6	-3	-7	-17	-8	.
N#Cc1c(NC(=O)/C=C/C(=O)O)sc2c1CCN(Cc1ccccc1)C2	-1	-3	2	9	6	1	.
COc1ccc(Cn2c(O)c(C=Nc3ccc(O)cc3)c3ccccc3c2=O)cc1	3	1	4	31*	-13	21	18
COc1ccc(-c2[nH]c(-c3cc(OC)c4c(c3)OCO4)nc2-c2ccccc2)cc1	-6	9	0	19*	-1	9	-9
CC1(C)CC(=O)C2=C(C1)NC1=C(C(=O)c3ccccc31)C2c1cc([N+](=O)[O-])ccc1O (stereo unspecified)	-3	-1	-11	21*	11	15	15
CC1=CC(C#N)(C#N)C(C#N)(C#N)C(c2ccccc2)N1 (stereo unspecified)	44*	2	42*	43*	32	50*	-2
Cc1nc(C)c(-c2csc(Nc3cccc(O)c3)n2)s1	-3	2	-4	11	-4	-3	.
O=C1c2ccccc2C(=O)N1OS(=O)(=O)c1ccccc1	-3	-5	-2	29*	4	-2	-18
O=C(NC(=S)NNC(=O)c1ccccc1O)c1cccc([N+](=O)[O-])c1	-3	0	-3	19*	7	5	10
Cc1[nH]c2ccccc2c1/C=N/NC(=O)C1CC1(c1ccccc1)c1ccccc1 (stereo unspecified)	-7	-6	-8	21*	-2	42*	16
CN(/C(=N\S(=O)(=O)c1ccccc1)C(F)(F)F)c1ccccc1	0	-1	0	-1	3	-6	.
O=C(NCCc1ccccc1)C(=O)NCC(c1ccco1)N1CCOCC1 (stereo unspecified)	-5	-3	-3	-5	7	-6	.
CSC1=NSC2=NC(=O)/C(=C/c3coc4ccc(O)cc4c3=O)C(=N)N12	-10	-24	-10	28*	-40	-5	17

Screening results from PubChem.
